# Rows were chosen to be rich in hits. Some 19% of all compounds tested hit in one or more screens of this group.
# HT1080 IDH1KD tx: kills HT-1080 cells with IDH1 knockdown; HT-1080 IDH1 knockdown viability, ATP luminescence, 48 h; Potency, µM (highest dose often 46.1 µM), inactives show top-dose activity, negative = toxicity, most hits filed as cytotoxic; actives 2% (n = 360,000); AID 686971;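 also: potency is read from the fitted curve at half-maximal effect; 0% = DMSO wells and -100% = cell-free medium wells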
#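 Cytotoxicity counter-line: IDH1KD HT-1080, 48 h, CellTiter-Glo. Curves classed by r2, magnitude and activity.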
# IL1B secr inh: inhibitors of inflammasome signaling (IL-1 beta secretion) | actives 4.7% (n = 360,000) | AID 743279 | THP-1 LPS/ATP IL-1B secretion, AlphaLISA, 16 h; active compounds read low | activity change, % at 57.5 µM; in the data active = activity change below about -50%; inconclusive = mostly about -30% to -49%
#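 Secreted IL-1B measured by AlphaLISA bead assay after 16 h compound exposure of THP-1 cells; compounds (final up to 57.5 uM) added 1 h before LPS (250 ng/mL) and ATP (1.25 mM) stimulation; lower signal means less secretion.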
# HT1080NT lethal: kills 2HG-producing HT-1080-NT fibrosarcoma cells; HT-1080-NT fibrosarcoma viability, CellTiter-Glo ATP luminescence, 48 h; Potency, µM (top dose mostly 46.1 µM), without a hit: at the highest dose activity, negative = less viability, most hits filed as cytotoxic; actives 1.6% (n = 360,000); AID 686970;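 also: NT is the 2HG producing partner of a matched IDH1 knockdown line; potency is read from the fitted curve at half-maximal effect; 0% = DMSO-treated cells and -100% = media-only wells without cells; nearly all actives have a fitted effect of over 55% in size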
#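 Viability of the 2HG-overproducing fibrosarcoma line after 48 hours of compound exposure at 37 degrees C was determined by luminescence with CellTiter-Glo, and concentration-effect curves were then fitted and categorized.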
# DT40 TDP1 no CPT: qHTS for Inhibitors of human tyrosyl-DNA phosphodiesterase 1 (TDP1): qHTS in cells in absence of CPT; actives 15% (n = 420,000); Potency, µM (top dose mostly 46.2 µM), for the others: top-dose activity change, negative = growth inhibition, hits mostly inhibitors; AID 686978, 2013; DT40 Tdp1-/- hTDP1 cells, no CPT, ATP luminescence, 48 h; also: potency is read from the fitted curve at half-maximal effect; nearly all actives have a fitted effect of over 55% in size
#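 Readout: luminescence from CellTiter-Glo after 30 min in the dark at RT. Cells: DT40 Tdp1-/- with stable hTDP1, 400/well. Exposure: compounds alone, ≥48 hr, 37 °C.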
# DT40 TDP1 CPT: growth inhibition of DT40 Tdp1-/-;hTDP1 cells with camptothecin (screen for TDP1 inhibitors); chicken DT40 Tdp1-/-;hTDP1 cells + 20 nM CPT, ATP luminescence, 48 h; Potency, µM (highest dose often 46.2 µM), for inactives: at the top dose activity change, negative = growth inhibition, most hits filed as inhibitors; actives 12% (n = 420,000); AID 686979; also: potency is read from the fitted curve at half-maximal effect; nearly all actives have a fitted effect of over 55% in size
#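 Cell growth measured by CellTiter-Glo luminescence after a minimum 48 h, 37 C compound exposure with 20 nM CPT in Tdp1-knockout DT40 cells stably expressing hTDP1, seeded 400/well; qHTS titration format.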
# An asterisk follows results filed as active; ? = inconclusive; . = no result shown; [ ] = another dose, or the depositor's remark. Unless noted, calls follow the shape of the dose curve; as a rule, active = well fitted curve in the direction sought with a large enough effect; inconclusive = small, poorly fitted or top-dose-only effect, or another doubt; inactive = no such curve, though single readings can be large; an effect the other way counts as inactive or inconclusive. Unless noted, % is scaled to controls: 0 for no effect and ±100 for the full control effect.
SMILES,HT1080 IDH1KD tx,IL1B secr inh,HT1080NT lethal,DT40 TDP1 no CPT,DT40 TDP1 CPT
O=Cc1ccccc1C=O,.,.,.,?,9.44µM*
Cc1occc1-c1nnc(SCC(=O)N2CCc3ccccc32)o1,3.5%,-8.7,-2.3%,20.6µM*,16.4µM*
COC(=O)C1=CN(Cc2ccc(C)cc2)C=C(C(=O)OC)C1c1cc(OC)c(OC)c(OC)c1,-12.5%,-10.7,-1.8%,?,16.4µM*
Cc1ccc(NC(=O)C(=O)NCCN2CCN(S(=O)(=O)c3ccccc3)CC2)cc1C,-10.5%,9.4,-13.3%,?,?
CC(C)Cc1ccc(CN2CCCC(NC(=O)c3ccnn3C)C2)cc1 (stereo unspecified),-19.0%,-22.8,-12.7%,23.1µM*,18.4µM*
COc1ccc(-c2cc3nc(C)cc(NCCO)n3n2)cc1,-3.9%,-23.0,3.7%,-5.0%,-34.3%
CC1CCCCC1NC(=O)/C(C#N)=C/c1ccc(F)c(F)c1 (stereo unspecified),4.9%,-8.5,17.0%,-9.5%,-9.9%
CC(=O)c1c(C)[nH]c(C(=O)CSc2nnc(C)s2)c1C,8.2%,29.8,12.8%,?,?
CCn1ccnc1CN1CCc2c([nH]c3ccccc23)C1C1CCCCC1 (stereo unspecified),2.4%,29.4,7.1%,25.9µM*,?
CC(=O)CSc1ncnc2nc[nH]c12,1.2%,11.5,-29.3%,13.9%,-5.2%
COc1ccccc1N1CCN(CC(O)c2ccc3cc[nH]c3c2)CC1 (stereo unspecified),-13.3%,-7.4,-3.4%,?,?
COc1ccccc1N1CCN(c2nc(-c3ccc(C)cc3)nc3ccccc23)CC1,.,.,.,23.1µM*,23.1µM*
CS(=O)(=O)c1ccc(Nc2nc(C(N)Cc3ccccc3)cs2)cc1 (stereo unspecified),-12.7%,-0.2,-17.0%,20.6µM*,?
CCOc1ccc(CCNC(=O)c2nnc(Cc3ccc(Cl)cc3Cl)o2)cc1OCC,.,.,.,-7.8%,-13.0%
COc1ccc(Cl)cc1NC(=O)c1cccc([N+](=O)[O-])c1O,?,-1.0,?,8.2µM*,11.6µM*
CC1(Cc2ccccc2Cl)C(=O)Nc2c(Cl)cccc21 (stereo unspecified),-1.1%,-24.7,23.6%,?,29.1µM*
O=C(NCC(c1cccs1)N1CCOCC1)C1CCN(S(=O)(=O)c2cccc(C(F)(F)F)c2)CC1 (stereo unspecified),-21.8%,6.2,-10.2%,?,?
CN(C(=O)c1ccc(-c2nn(C)c(=O)c3ccccc23)cc1)C1CCCCC1,1.0%,?,-20.9%,16.4µM*,13µM*
CCOC(=O)N1CCC(=NNc2ccnc3cc(Cl)ccc23)CC1,-27.6%,18.6,-22.2%,?,-18.9%
CCCCc1cc(=O)oc2cc(C)cc(OCC(=O)N3CCC(C(=O)O)CC3)c12,-8.1%,-1.4,-4.9%,-5.3%,-1.6%
Cc1ccc(S(=O)(=O)CCc2ccncc2)cc1,1.6%,45.2,0.6%,-21.9%,?
COc1ccc(N(CC(=O)N2CCCCC2)S(=O)(=O)c2ccc(OC)c(OC)c2)cc1,.,.,.,-4.3%,-5.3%
Cc1oc2ncn(C)c(=O)c2c1C(=O)NCCCN(Cc1ccccc1)C(C)C,.,.,.,3.4%,8.0%
CCCCC(=O)NC(c1ccc(OC)cc1)c1ccc2cccnc2c1O (stereo unspecified),?,116.5,?,9.2µM*,5.8µM*
Cc1ccc(OCCn2cc(C(=O)O)c3ccccc32)cc1,16.7%,-7.0,19.3%,-4.0%,5.2%
SMILES,HT1080 IDH1KD tx,IL1B secr inh,HT1080NT lethal,DT40 TDP1 no CPT,DT40 TDP1 CPT
Cc1cc(NC(=O)CCC(=O)N(c2ccccc2)C(C)C(=O)NC2CCCC2)no1 (stereo unspecified),3.7%,34.5,4.0%,-3.6%,3.4%
Cc1ccc2c(c1)c1c(c(=O)n(Cc3ccccc3)c(=O)n1Cc1ccccc1F)n2C,.,.,.,-0.9%,1.1%
COc1ccc(CNC(=O)c2ccc3c(c2)CCN3S(=O)(=O)c2ccc(C)cc2)cc1,.,.,.,13µM*,10.3µM*
O=S(=O)(c1ccccc1)N1CCC(O)(CSc2ccc(F)cc2)CC1,18.4µM*,-19.8,-10.3%,?,?
COc1ccc(N(CC(=O)NN=C2CCN(C)CC2)S(=O)(=O)c2ccccc2)c(OC)c1,1.6%,23.2,1.0%,-3.2%,0.6%
COc1ccc(C)cc1N1C(=N)/C(=C2/Nc3ccccc3S2)C(c2ccccc2)C1=O (stereo unspecified),-11.4%,-11.2,-13.5%,3.66µM*,6.51µM*
CC(C)c1ccc(NS(=O)(=O)c2cccc3cccnc23)cc1,-2.2%,?,1.7%,-14.4%,-22.7%
COc1ccc(N2CCN(C(=O)Nc3cn(CC(C)C)c(=O)c4ccccc34)CC2)cc1,.,.,.,14.6µM*,-24.3%
CC(C)(C)c1ccc(-c2csc(NC(=O)CN3C(=O)NC4(CCCCC4)C3=O)n2)cc1,-10.2%,-16.5,-6.8%,9.2µM*,10.3µM*
O=c1[nH]c2ccccc2c2ccccc12,-14.5%,0.0,-6.2%,?,?
Cc1cccc(NC(=O)CSCC(=O)N2CCN(c3cccc(C(F)(F)F)c3)CC2)c1,13.8%,28.0,3.4%,?,?
O=C(Cn1cc(C(=O)c2cccs2)c2ccccc21)NC1CCCCC1,-22.5%,-8.6,-3.1%,-15.4%,-14.5%
Cc1cc(NC(=O)C2COc3ccccc3O2)no1 (stereo unspecified),8.2%,3.4,-1.2%,-26.3%,-24.7%
Cc1ccc(Cn2cc(CN3CC(N4CCN(Cc5ccccc5F)CC4)CS3(=O)=O)nn2)cc1 (stereo unspecified),-26.2%,-1.5,-0.5%,16.4µM*,?
Cc1ccc(-c2ccc(=O)n(CC(=O)NCC3COCCO3)n2)cc1 (stereo unspecified),-3.1%,-4.0,8.2%,5.6%,0.7%
O=C(NCc1nc2ccccc2[nH]1)c1c(F)c(F)c(F)c(F)c1F,1.3%,-78.3*,-0.1%,17.7%,-1.7%
Cc1cc2c(cc1C)-n1nnnc1C(N1CCN(C(=O)OCc3ccccc3)CC1)C(=O)N2 (stereo unspecified),?,-4.0,?,5.8µM*,6.51µM*
Cc1ccc2ccc3cccnc3c2n1,-19.0%,91.4,-5.4%,1.03µM*,0.92µM*
Cc1ccc(F)cc1C(=O)N1CCCCC1c1cc(C(=O)NCc2ccccc2)no1 (stereo unspecified),3.0%,2.2,5.8%,?,13µM*

# Compound activity (PubChem)
